Read-out in assay [1]: Epidermal growth factor receptor (EGFR), EGFR (gene 1956)
Nature of the assay: BSK_hDFCGF_EGFR: BioMAP Diversity Plus: hDFCGF Assay for Epidermal growth factor receptor (EGFR) Biomarker Activity (AID 2283057). The settings on record: primary human foreskin fibroblasts; actives raise or lower the signal. A digest of the protocol:
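EGFR levels by ELISA in human dermal fibroblast cultures, 24 h post-treatment, fitted bidirectionally versus DMSO. Parallel wells stained with sulforhodamine B to detect overt cytotoxicity.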

Read-out in assay [2]: Interleukin-8 (IL8), CXCL8 (gene 3576)
Description: BSK_hDFCGF_IL8: BioMAP Diversity Plus: hDFCGF Assay for Interleukin-8 (IL8) Biomarker Activity (AID 2283058). The conditions noted are these: primary human foreskin fibroblasts; actives raise or lower the signal. A digest of the protocol: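 Primary human foreskin fibroblasts (hDFCGF system) dosed with chemical; IL-8 measured by ELISA 24 hours later. Bidirectional curve fitting relative to DMSO baseline; cytotoxicity tracked in parallel cultures by SRB total protein staining.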

A short description of assay [3]: BSK_hDFCGF_Proliferation: Cell Proliferation Assessment in the BioMAP Diversity Plus: hDFCGF Assay (AID 2283059).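 Note: curves fitted for both rise and fall of signal versus DMSO baseline.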 The settings on record: primary human foreskin fibroblasts. A digest of the protocol:
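Sub-confluent human foreskin fibroblast cultures receive test chemical […]. Relative cell number is quantified by sulforhodamine B staining (0.1%, after 10% TCA fixation) at 560 nm, with bidirectional fitting referenced to DMSO.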

Read-out in assay [4]: Macrophage colony-stimulating factor (MCSF), CSF1 (gene 1435)
Nature of the assay: BSK_hDFCGF_MCSF: BioMAP Diversity Plus: hDFCGF Assay for Macrophage colony-stimulating factor (MCSF) Biomarker Activity (AID 2283060). The conditions noted are these: primary human foreskin fibroblasts; actives raise or lower the signal. An outline of the steps: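 Human foreskin fibroblast primary cultures; M-CSF measured by ELISA 24 hours after chemical dosing. Bidirectional fitting relative to DMSO, with overt cytotoxicity tracked by parallel SRB total-protein staining (0.1% SRB, 10% TCA fixation, 560 nm).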

The nature of assay [5]: BSK_hDFCGF_SRB: Viability Assessment in the BioMAP Diversity Plus: hDFCGF Assay (AID 2283061).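 Note: cells exposed to compound for 24 h before the read.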 The settings on record: primary human foreskin fibroblasts. An outline of the steps:
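Human foreskin fibroblasts in 96-well plates were treated 24 h. Total protein was measured by 0.1% SRB staining after 10% TCA fixation, read at 560 nm. Data were fitted bidirectionally against DMSO.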

Read-out in assay [6]: TIMP metallopeptidase inhibitor 1 (TIMP1), TIMP1 (gene 7076)
Nature of the assay: BSK_hDFCGF_TIMP1: BioMAP Diversity Plus: hDFCGF Assay for TIMP metallopeptidase inhibitor 1 (TIMP1) Biomarker Activity (AID 2283062). The settings on record: primary human foreskin fibroblasts; actives raise or lower the signal. An outline of the steps: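 Human foreskin fibroblast primary cultures dosed for 24 h; secreted/surface TIMP-1 quantified by ELISA. Bidirectional curve fitting against DMSO baseline; cytotoxicity tracked in parallel cultures by SRB total-protein staining.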

Read-out in assay [7]: Monokine induced gamma interferon (MIG), CXCL9 (gene 4283)
Description: BSK_hDFCGF_MIG: BioMAP Diversity Plus: hDFCGF Assay for Monokine induced gamma interferon (MIG) Biomarker Activity (AID 2283063). The settings on record: primary human foreskin fibroblasts; actives raise or lower the signal. A digest of the protocol:
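MIG/CXCL9 measured by ELISA 24 h after dosing primary human skin fibroblasts. Activity fitted in both directions against DMSO controls. Cytotoxicity was checked in parallel cultures by SRB staining read at 560 nm.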

Read-out in assay [8]: Matrix Metallopeptidase 1 (MMP1), MMP1 (gene 4312)
Nature of the assay: BSK_hDFCGF_MMP1: BioMAP Diversity Plus: hDFCGF Assay for Matrix Metallopeptidase 1 (MMP1) Biomarker Activity (AID 2283064). The conditions noted are these: primary human foreskin fibroblasts; actives raise or lower the signal. A digest of the protocol: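 ELISA read-out of MMP1 from human foreskin fibroblasts (primary skin cells), 24 h post-dose. Gain or loss of signal was fitted bidirectionally versus DMSO negative control; cytotoxicity was checked by SRB in parallel cultures.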

Read-out in assay [9]: Vascular cell adhesion molecule 1 (VCAM1), VCAM1 (gene 7412)
Description: BSK_hDFCGF_VCAM1: BioMAP Diversity Plus: hDFCGF Assay for Vascular cell adhesion molecule 1 (VCAM1) Biomarker Activity (AID 2283065). The conditions noted are these: primary human foreskin fibroblasts; actives raise or lower the signal. An outline of the steps:
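Human foreskin fibroblast primary cells dosed with chemical, VCAM-1 measured by ELISA at 24 h. Bidirectional curve fitting relative to DMSO as negative control/baseline.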

Read-out in assay [10]: Plasminogen activator inhibitor-1 (PAI1), SERPINE1 (gene 5054)
Description: BSK_hDFCGF_PAI1: BioMAP Diversity Plus: hDFCGF Assay for Plasminogen activator inhibitor-1 (PAI1) Biomarker Activity (AID 2283066). The conditions noted are these: primary human foreskin fibroblasts; actives raise or lower the signal. A digest of the protocol:
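PAI-1 levels in human dermal foreskin fibroblasts were quantified by ELISA 24 h after dosing, with gain or loss analysed against DMSO. Overt cytotoxicity was checked by sulforhodamine B total-protein staining in parallel cultures.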

Read-out in assay [11]: Intercellular Adhesion Molecule 1 (ICAM1), ICAM1 (gene 3383)
Description: BSK_KF3CT_ICAM1: BioMAP Diversity Plus: KF3CT Assay for Intercellular Adhesion Molecule 1 (ICAM1) Biomarker Activity (AID 2283067). The settings on record: primary human keratinocytes with fibroblasts; actives raise or lower the signal. An outline of the steps: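 Human keratinocyte–foreskin fibroblast co-culture was treated for 24 h. Cell-surface ICAM-1 was quantified by ELISA, fitted bidirectionally relative to DMSO. Cytotoxicity was checked in parallel cultures by SRB total-protein staining.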

Read-out in assay [12]: Interferon-gamma inducible Protein 10 (IP10), CXCL10 (gene 3627)
Nature of the assay: BSK_KF3CT_IP10: BioMAP Diversity Plus: KF3CT Assay for Interferon-gamma inducible Protein 10 (IP10) Biomarker Activity (AID 2283068). The settings on record: primary human keratinocytes with fibroblasts; actives raise or lower the signal. A digest of the protocol: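 ELISA read-out of IP-10 after 24 h chemical dosing of human skin primary co-culture (keratinocytes, foreskin fibroblasts). Gain or loss of signal relative to DMSO, bidirectional curve fit.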

The nature of assay [13]: BSK_KF3CT_SRB: Viability Assessment in the BioMAP Diversity Plus: KF3CT Assay (AID 2283069).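 Note: read 24 h after compound addition.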 The settings on record: primary human keratinocytes with fibroblasts. An outline of the steps:
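SRB read-out at 560 nm (0.1% stain, TCA-fixed cells) gauges overt cytotoxicity in a human skin keratinocyte–fibroblast co-culture 24 h post-dosing. Signal change was fitted bidirectionally relative to DMSO control.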

Read-out in assay [14]: Interleukin-1 alpha (IL1a), IL1A (gene 3552)
Nature of the assay: BSK_KF3CT_IL1a: BioMAP Diversity Plus: KF3CT Assay for Interleukin-1 alpha (IL1a) Biomarker Activity (AID 2283070). The settings on record: primary human keratinocytes with fibroblasts; actives raise or lower the signal. A digest of the protocol: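 Primary skin co-culture (keratinocytes, foreskin fibroblasts), 24 h exposure; ELISA for IL-1a; bidirectional curve fit vs DMSO.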

Read-out in assay [15]: TIMP metallopeptidase inhibitor 2 (TIMP2), TIMP2 (gene 7077)
Description: BSK_KF3CT_TIMP2: BioMAP Diversity Plus: KF3CT Assay for TIMP metallopeptidase inhibitor 2 (TIMP2) Biomarker Activity (AID 2283071). The settings on record: primary human keratinocytes with fibroblasts; actives raise or lower the signal. A digest of the protocol: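 TIMP-2 measured by ELISA at 24 h in human keratinocyte/fibroblast primary co-cultures exposed to chemicals. Both increases and decreases were fitted against DMSO. Parallel cultures were stained with SRB for total protein as an overt-cytotoxicity check.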

Read-out in assay [16]: Transforming growth factor beta 1 (TGFb1), TGFB1 (gene 7040)
Nature of the assay: BSK_KF3CT_TGFb1: BioMAP Diversity Plus: KF3CT Assay for Transforming growth factor beta 1 (TGFb1) Biomarker Activity (AID 2283072). The settings on record: primary human keratinocytes with fibroblasts; actives raise or lower the signal. An outline of the steps:
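ELISA quantifies TGF-b1 at 24 h post-dose in a primary human skin co-culture of keratinocytes and fibroblasts, with gain or loss judged against DMSO. Parallel SRB total-protein staining flags overt cytotoxicity.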

Read-out in assay [17]: C-C motif chemokine 2 (Homo sapiens) (UniProt P13500)
Nature of the assay: BSK_KF3CT_MCP1: BioMAP Diversity Plus: KF3CT Assay for Monocyte Chemoattractant Protein 1 (MCP1/CCL2) Biomarker Activity (AID 2283073). The settings on record: primary human keratinocytes with fibroblasts; actives raise or lower the signal. A digest of the protocol: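 Human keratinocyte–foreskin fibroblast co-culture; MCP-1 measured by ELISA 24 h after dosing. Bidirectional fit vs DMSO; cytotoxicity tracked by SRB total protein in parallel cultures.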

Read-out in assay [18]: Matrix Metallopeptidase 9 (MMP9), MMP9 (gene 4318)
Nature of the assay: BSK_KF3CT_MMP9: BioMAP Diversity Plus: KF3CT Assay for Matrix Metallopeptidase 9 (MMP9) Biomarker Activity (AID 2283074).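 For AC50: MMP9 protein level quantified by ELISA in the co-culture.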 The conditions noted are these: primary human keratinocytes with fibroblasts; actives raise or lower the signal. An outline of the steps: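 ELISA read-out of MMP-9 at 24 h post-dosing in a co-culture of human skin keratinocytes and foreskin fibroblasts. Gain or loss of signal was fitted in both directions against DMSO.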

Read-out in assay [19]: urokinase plasminogen activator (uPA), PLAU (gene 5328)
Nature of the assay: BSK_KF3CT_uPA: BioMAP Diversity Plus: KF3CT Assay for urokinase plasminogen activator (uPA) Biomarker Activity (AID 2283075). The conditions noted are these: primary human keratinocytes with fibroblasts; actives raise or lower the signal. An outline of the steps: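 Skin co-culture (keratinocytes + foreskin fibroblasts), human primary; 24 h post-dose; uPA by ELISA; gain/loss fit vs DMSO baseline.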

Read-out in the next assay: CD40, CD40 (gene 958)
Nature of the assay: BSK_LPS_CD40: BioMAP Diversity Plus: LPS Assay for CD40 Biomarker Activity (AID 2283076). The settings on record: primary human HUVEC with PBMC; actives raise or lower the signal. An outline of the steps: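 HUVEC plus PBMC co-culture stimulated with LPS; CD40 quantified by ELISA 24 h after compound dosing. Fitting was bidirectional relative to DMSO. SRB staining of parallel cultures flagged overt cytotoxicity.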

The source made the active and inactive calls. Rule for the calls: active = hit-call score of the fitted dose curve at least 0.9, where 1 is the maximum; inactive = score below 0.9.

Consider `C=CCCCCCCCCCCCC`, for which the result in assay [1], in assay [2], in [3], in assay [4], in [5] and in [6] was inactive. For the same molecule, the outcome in [7], in assay [8], in [9], in assay [10], in assay [11] and in [12] was inactive. For the same molecule, the result in assay [13], in assay [14], in [15], in assay [16], in [17] and in assay [18] was inactive. The outcome in assay [19] is “inactive”; with CD40, CD40 (gene 958) it was “inactive”.

In the case of `O=C(NS(=O)(=O)/C=C/c1cccs1)c1ccc(F)cc1Br`, the outcome in assay [1], in [2], in assay [4], in assay [5], in assay [6] and in assay [7] was inactive. The outcome in assay [8], in [9], in [10], in assay [11], in [12] and in [13] was inactive. The result in [15], in assay [16], in assay [17], in assay [18] and in [19] was inactive. The AC50 in assay [3] was 6.17 µM (active); in assay [14], 2.09 µM (active); in the assay with CD40, CD40 (gene 958), 0.451 µM (active).

Regarding `CN(C)C(=O)NC1(c2ccccc2)CCN(CC[C@@]2(c3ccc(F)c(F)c3)CN(C(=O)c3ccccc3)CCO2)CC1`, the result in assay [1], in [2], in [4], in assay [5], in assay [6] and in [7] was inactive. The result in assay [8], in [9], in assay [10], in assay [11], in [12] and in assay [13] was inactive. Besides, the result in assay [14], in assay [15], in assay [16], in assay [17], in assay [18] and in assay [19] was inactive. Also, the outcome with CD40, CD40 (gene 958) was inactive. Besides, the AC50 in assay [3] is 14.2 µM (active).

Regarding `O=C1c2c(O)cccc2Cc2cccc(O)c21`, the outcome in assay [1], in [2], in [3], in [6], in [8] and in assay [10] was inactive. The outcome in [13] was “inactive”; with CD40, CD40 (gene 958), “inactive”. In addition, the AC50 is 17.1 µM (active) in [4]; 7.76 µM (active) in assay [5]; 15.7 µM (active) in [7]; 25.1 µM (active) in assay [11]; 28.8 µM (active) in [12]; 18.9 µM (active) in assay [14]. For the same molecule, the half-maximal activity concentration (AC50) in [15] was 20 µM (active); in assay [16], 24.6 µM (active); in assay [17], 20 µM (active); in assay [18] it was 10.2 µM (active); in [19], 27.8 µM (active).

For `CCCCc1nc2cccnc2n1Cc1ccc(-c2ccccc2-c2nnn[nH]2)cc1`, the result in assay [1], in [2], in [4], in assay [5], in assay [6] and in assay [7] was inactive. The result in assay [8], in [9], in assay [10], in assay [11], in assay [13] and in assay [14] was inactive. The outcome in assay [16] was “inactive”; in [17], “inactive”; in assay [19], “inactive”; with CD40, CD40 (gene 958) it was “inactive”. Moreover, the AC50 in assay [3] is 18.7 µM (active); in assay [12] it was 29.7 µM (active); in assay [18], 0.0268 µM (active).

For the molecule `CS(=O)(=O)c1ccc([C@@H](C[C@H]2CCC(=O)C2)C(=O)Nc2cnccn2)cc1Cl`, the result in assay [1], in [2], in assay [3], in assay [4], in assay [5] and in assay [6] was inactive. The result in assay [7], in assay [8], in assay [9], in assay [10], in assay [11] and in assay [12] was inactive. For the same molecule, the outcome in assay [13], in [14], in [16], in [17], in [18] and in assay [19] was inactive. Also, in the assay with CD40, CD40 (gene 958), the outcome was inactive.

For the origin of these results see PubChem BioAssay (EPA / NIEHS).
